# Measured values taken from the supplement of paper PMC10849652.
# The full data set covers some 7,900 targets. This sample favours those with a hit. About 0.6% of all pairs of compound and target were hits. Values without a mark were called inactive.
# Columns and labels:
# Test in all cases: log2 fold change, soluble protein after heating vs DMSO (PISA); higher = thermal stabilisation; K562 cells, 10 uM, 30 min; active = over 0.2 and 3.5 SD of the protein, either way, in both replicates (recomputed)
# saracatinib = compound: CN1CCN(CCOc2cc(OC3CCOCC3)c3c(Nc4c(Cl)ccc5c4OCO5)ncnc3c2)CC1 [saracatinib]
# Method in brief: (§1)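 Aliquots of K562 cells (2×10^6 cells/mL) treated with 10 μM compound for 30 min were heated for 3 min over 48°C-58°C. After pooling and extraction in PBS with 0.5% NP-40 at 4°C, soluble protein from a 21,000xg, 90 min spin was quantified by TMTpro 16plex LC-MS/MS with channel sums equalised. Thermal stability is expressed against control samples, from duplicates, as a log2 fold change.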
# sotrastaurin = compound: CN1CCN(c2nc(C3=C(c4c[nH]c5ccccc45)C(=O)NC3=O)c3ccccc3n2)CC1 [sotrastaurin]
# Method in brief: as §1
# alvocidib = compound: CN1CC[C@H](c2c(O)cc(O)c3c(=O)cc(-c4ccccc4Cl)oc23)[C@H](O)C1 [alvocidib]
# Method in brief: as §1
# Tubastatin A = compound: CN1CCc2c(c3ccccc3n2Cc2ccc(C(=O)NO)cc2)C1 [Tubastatin A]
# Method in brief: as §1
# [1] = compound: CNC(=O)C1=CC=CC=C1NC2=NC(=NC=C2Cl)NC3=C(C=C(C=C3)N4CCOCC4)OC
# Method in brief: as §1
# defactinib = compound: CNC(=O)c1ccc(Nc2ncc(C(F)(F)F)c(NCc3nccnc3N(C)S(C)(=O)=O)n2)cc1 [defactinib]
# Method in brief: as §1
# rucaparib = compound: CNCc1ccc(-c2[nH]c3cc(F)cc4c3c2CCNC4=O)cc1 [rucaparib]
# Method in brief: as §1
# [2] = compound: CNc1nc(-c2ccc3c(N)n[nH]c3c2)cc(N2C[C@@H](C(=O)NC3CCCCC3)CC[C@H]2C)n1
# Method in brief: as §1
# encorafenib = compound: COC(=O)N[C@@H](C)CNc1nccc(-c2cn(C(C)C)nc2-c2cc(Cl)cc(NS(C)(=O)=O)c2F)n1 [encorafenib]
# Method in brief: as §1
# [3] = compound: COC(=O)[C@H](CCSC)NC(=O)C1=C(C=C(C=C1)NC[C@H](CS)N)C2=CC=CC=C2
# Method in brief: as §1
# [4] = compound: COC1=CC=C(C=C1)CN2C=CC3=C2C=C(C=C3)C(=O)NO
# Method in brief: as §1
# filanesib = compound: CON(C)C(=O)N1N=C(c2cc(F)ccc2F)S[C@@]1(CCCN)c1ccccc1 [filanesib]
# Method in brief: as §1
# zotarolimus = compound: CO[C@H]1C[C@@H]2CC[C@@H](C)[C@@](O)(O2)C(=O)C(=O)N2CCCC[C@H]2C(=O)O[C@H]([C@H](C)C[C@@H]2CC[C@H](n3cnnn3)[C@H](OC)C2)CC(=O)[C@H](C)/C=C(\C)[C@@H](O)[C@@H](OC)C(=O)[C@H](C)C[C@H](C)/C=C/C=C/C=C/1C [zotarolimus]
# Method in brief: as §1
# idasanutlin = compound: COc1cc(C(=O)O)ccc1NC(=O)[C@@H]1N[C@@H](CC(C)(C)C)[C@](C#N)(c2ccc(Cl)cc2F)[C@H]1c1cccc(Cl)c1F [idasanutlin]
# Method in brief: as §1
# alisertib = compound: COc1cc(Nc2ncc3c(n2)-c2ccc(Cl)cc2C(c2c(F)cccc2OC)=NC3)ccc1C(=O)O [alisertib]
# Method in brief: as §1
# [5] = compound: COc1cc2nc(-c3cc(F)ccc3O)nc(N[C@@H]3CNC[C@H]3C(C)(C)O)c2cc1OC
# Method in brief: as §1
# gefitinib = compound: COc1cc2ncnc(Nc3ccc(F)c(Cl)c3)c2cc1OCCCN1CCOCC1 [gefitinib]
# Method in brief: as §1
# [6] = compound: COc1cccc2cc(-c3nc([C@H]4CC[C@H](C(=O)O)CC4)n4ncnc(N)c34)[nH]c12
# Method in brief: as §1
# lapatinib = compound: CS(=O)(=O)CCNCc1ccc(-c2ccc3ncnc(Nc4ccc(OCc5cccc(F)c5)c(Cl)c4)c3c2)o1 [lapatinib]
# Method in brief: as §1
# pictilisib = compound: CS(=O)(=O)N1CCN(Cc2cc3nc(-c4cccc5[nH]ncc45)nc(N4CCOCC4)c3s2)CC1 [pictilisib]
# Method in brief: as §1
# Sequence of UniProt O15400 (O15400 whole entry, looked up): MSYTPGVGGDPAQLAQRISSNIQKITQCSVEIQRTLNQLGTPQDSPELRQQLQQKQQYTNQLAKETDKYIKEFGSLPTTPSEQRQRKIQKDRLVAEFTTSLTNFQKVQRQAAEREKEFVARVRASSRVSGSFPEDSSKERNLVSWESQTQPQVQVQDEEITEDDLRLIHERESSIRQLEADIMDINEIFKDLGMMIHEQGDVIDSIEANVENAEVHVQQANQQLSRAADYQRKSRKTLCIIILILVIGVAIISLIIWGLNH
# Sequence of UniProt P55061 (P55061 whole entry, looked up): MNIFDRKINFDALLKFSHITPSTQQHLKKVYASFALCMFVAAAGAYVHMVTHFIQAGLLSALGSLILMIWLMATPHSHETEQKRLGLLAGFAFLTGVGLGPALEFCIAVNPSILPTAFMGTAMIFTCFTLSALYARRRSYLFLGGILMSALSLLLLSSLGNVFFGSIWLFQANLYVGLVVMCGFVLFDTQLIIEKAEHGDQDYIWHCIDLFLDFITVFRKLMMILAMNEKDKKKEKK
# Sequence of UniProt O00506 (O00506 whole entry, looked up): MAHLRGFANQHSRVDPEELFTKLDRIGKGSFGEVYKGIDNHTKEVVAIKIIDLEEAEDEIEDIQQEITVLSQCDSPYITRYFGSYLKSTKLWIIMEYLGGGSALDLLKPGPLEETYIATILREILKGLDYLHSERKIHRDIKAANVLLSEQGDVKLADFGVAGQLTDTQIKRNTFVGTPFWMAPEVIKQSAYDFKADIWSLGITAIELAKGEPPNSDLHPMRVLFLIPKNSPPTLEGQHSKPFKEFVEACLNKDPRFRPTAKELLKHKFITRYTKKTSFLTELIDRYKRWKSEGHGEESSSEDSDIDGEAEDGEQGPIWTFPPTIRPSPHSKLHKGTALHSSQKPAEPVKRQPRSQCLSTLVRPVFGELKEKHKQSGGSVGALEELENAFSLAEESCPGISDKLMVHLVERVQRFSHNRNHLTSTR
# Sequence of UniProt O43815 (O43815 whole entry, looked up): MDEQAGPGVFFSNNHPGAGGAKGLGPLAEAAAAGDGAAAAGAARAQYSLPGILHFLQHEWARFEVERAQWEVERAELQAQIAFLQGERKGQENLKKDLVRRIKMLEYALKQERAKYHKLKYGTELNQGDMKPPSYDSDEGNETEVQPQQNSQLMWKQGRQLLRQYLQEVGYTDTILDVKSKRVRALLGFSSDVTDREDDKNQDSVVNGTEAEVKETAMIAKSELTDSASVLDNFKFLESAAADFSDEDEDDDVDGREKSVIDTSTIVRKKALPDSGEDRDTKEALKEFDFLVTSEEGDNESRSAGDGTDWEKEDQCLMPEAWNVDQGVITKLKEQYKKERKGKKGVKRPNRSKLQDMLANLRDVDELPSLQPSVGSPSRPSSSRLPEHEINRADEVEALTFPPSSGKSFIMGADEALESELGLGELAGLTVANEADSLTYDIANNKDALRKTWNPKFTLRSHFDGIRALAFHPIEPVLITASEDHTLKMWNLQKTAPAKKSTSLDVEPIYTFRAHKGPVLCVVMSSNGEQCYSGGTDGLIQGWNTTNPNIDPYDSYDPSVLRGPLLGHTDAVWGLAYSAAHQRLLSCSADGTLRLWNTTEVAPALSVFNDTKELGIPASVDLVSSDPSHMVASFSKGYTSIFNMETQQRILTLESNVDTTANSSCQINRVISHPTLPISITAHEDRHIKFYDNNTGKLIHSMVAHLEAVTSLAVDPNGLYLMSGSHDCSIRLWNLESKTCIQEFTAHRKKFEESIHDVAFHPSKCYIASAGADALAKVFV
# Sequence of UniProt Q9H2K8 (Q9H2K8 whole entry, looked up): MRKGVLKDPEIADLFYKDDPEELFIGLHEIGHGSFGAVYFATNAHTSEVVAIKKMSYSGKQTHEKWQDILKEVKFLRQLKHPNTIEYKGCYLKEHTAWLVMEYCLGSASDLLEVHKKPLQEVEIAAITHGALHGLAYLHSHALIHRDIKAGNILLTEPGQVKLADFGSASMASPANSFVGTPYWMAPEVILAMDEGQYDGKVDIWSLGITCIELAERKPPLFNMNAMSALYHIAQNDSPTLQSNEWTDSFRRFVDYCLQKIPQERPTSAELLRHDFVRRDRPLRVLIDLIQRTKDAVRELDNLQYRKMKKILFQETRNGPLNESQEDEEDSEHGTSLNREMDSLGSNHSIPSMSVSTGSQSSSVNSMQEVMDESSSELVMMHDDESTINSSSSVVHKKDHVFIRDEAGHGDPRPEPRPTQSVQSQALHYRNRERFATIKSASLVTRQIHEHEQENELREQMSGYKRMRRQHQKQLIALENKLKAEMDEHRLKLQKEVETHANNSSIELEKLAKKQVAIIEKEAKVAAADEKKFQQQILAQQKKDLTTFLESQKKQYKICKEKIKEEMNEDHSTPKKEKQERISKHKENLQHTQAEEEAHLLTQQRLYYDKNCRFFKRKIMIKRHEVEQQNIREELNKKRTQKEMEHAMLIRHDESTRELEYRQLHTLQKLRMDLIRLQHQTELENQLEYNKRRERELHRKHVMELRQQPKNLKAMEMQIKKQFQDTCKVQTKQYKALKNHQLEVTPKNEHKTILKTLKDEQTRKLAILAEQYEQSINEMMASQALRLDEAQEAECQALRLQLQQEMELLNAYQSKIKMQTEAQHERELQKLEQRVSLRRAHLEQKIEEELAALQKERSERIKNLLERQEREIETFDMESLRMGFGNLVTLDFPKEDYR
# Sequence of UniProt Q07157 (Q07157 whole entry, looked up): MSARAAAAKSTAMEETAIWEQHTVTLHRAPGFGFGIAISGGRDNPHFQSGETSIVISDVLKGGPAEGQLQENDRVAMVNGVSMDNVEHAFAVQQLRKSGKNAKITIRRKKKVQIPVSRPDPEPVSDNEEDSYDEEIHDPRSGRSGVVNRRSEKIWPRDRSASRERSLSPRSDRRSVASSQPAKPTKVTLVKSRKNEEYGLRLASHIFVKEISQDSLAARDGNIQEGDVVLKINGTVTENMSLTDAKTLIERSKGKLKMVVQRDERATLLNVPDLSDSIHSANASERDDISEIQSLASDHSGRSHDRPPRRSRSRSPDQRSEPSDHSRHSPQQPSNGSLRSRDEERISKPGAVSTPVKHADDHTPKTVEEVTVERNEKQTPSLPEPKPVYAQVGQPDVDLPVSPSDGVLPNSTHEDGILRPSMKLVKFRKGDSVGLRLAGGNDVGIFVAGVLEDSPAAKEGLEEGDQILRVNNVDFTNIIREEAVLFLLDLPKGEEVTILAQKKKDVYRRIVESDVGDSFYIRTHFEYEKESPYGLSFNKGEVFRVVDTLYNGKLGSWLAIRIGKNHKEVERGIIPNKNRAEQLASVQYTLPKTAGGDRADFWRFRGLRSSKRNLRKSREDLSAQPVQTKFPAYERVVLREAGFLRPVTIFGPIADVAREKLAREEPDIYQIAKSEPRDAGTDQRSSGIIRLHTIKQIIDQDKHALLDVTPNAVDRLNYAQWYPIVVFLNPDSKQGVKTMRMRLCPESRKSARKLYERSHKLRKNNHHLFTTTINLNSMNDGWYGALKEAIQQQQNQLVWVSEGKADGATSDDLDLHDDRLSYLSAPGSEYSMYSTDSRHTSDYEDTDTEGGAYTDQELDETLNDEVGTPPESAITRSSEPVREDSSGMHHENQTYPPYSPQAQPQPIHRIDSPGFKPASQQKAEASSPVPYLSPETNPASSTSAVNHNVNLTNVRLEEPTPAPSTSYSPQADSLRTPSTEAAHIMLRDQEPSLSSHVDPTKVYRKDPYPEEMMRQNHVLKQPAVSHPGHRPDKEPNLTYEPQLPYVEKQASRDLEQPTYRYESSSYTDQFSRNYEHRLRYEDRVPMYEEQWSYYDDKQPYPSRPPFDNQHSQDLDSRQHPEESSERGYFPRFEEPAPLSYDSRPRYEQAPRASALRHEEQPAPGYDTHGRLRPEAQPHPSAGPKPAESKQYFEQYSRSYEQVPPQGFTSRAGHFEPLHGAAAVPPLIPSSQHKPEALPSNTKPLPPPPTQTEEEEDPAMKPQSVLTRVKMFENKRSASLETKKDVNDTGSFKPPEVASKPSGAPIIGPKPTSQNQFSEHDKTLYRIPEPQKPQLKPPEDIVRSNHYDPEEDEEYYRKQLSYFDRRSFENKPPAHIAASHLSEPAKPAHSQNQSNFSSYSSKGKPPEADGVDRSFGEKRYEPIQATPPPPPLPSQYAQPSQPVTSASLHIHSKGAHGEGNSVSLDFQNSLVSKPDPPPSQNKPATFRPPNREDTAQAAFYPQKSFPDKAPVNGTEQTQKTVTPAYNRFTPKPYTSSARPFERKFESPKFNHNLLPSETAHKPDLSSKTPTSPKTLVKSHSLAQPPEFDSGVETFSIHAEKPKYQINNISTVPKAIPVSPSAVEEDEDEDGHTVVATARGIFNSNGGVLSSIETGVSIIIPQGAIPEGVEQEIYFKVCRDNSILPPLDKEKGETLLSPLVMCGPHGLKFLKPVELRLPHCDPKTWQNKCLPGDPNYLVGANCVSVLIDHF
# Sequence of UniProt Q96QD8 (Q96QD8 whole entry, looked up): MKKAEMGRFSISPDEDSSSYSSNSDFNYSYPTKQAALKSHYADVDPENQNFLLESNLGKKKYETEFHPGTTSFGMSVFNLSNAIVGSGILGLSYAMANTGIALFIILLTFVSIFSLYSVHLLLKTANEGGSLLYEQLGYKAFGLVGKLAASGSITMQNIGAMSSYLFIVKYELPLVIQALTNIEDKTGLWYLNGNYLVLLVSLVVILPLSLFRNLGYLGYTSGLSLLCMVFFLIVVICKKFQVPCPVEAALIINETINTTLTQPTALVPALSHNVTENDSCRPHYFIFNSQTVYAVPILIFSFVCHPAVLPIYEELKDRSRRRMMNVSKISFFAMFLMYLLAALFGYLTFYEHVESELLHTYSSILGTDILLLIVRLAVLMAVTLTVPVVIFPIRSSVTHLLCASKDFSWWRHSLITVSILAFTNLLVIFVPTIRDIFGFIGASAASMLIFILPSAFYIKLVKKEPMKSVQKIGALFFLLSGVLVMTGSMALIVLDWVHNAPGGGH
Target,log2 fold change (saracatinib),log2 fold change (sotrastaurin),log2 fold change (alvocidib),log2 fold change (Tubastatin A),log2 fold change [1],log2 fold change (defactinib),log2 fold change (rucaparib),log2 fold change [2],log2 fold change (encorafenib),log2 fold change [3],log2 fold change [4],log2 fold change (filanesib),log2 fold change (zotarolimus),log2 fold change (idasanutlin),log2 fold change (alisertib),log2 fold change [5],log2 fold change (gefitinib),log2 fold change [6],log2 fold change (lapatinib),log2 fold change (pictilisib)
SRPRA (UniProt P08240),-0.001,-0.006,-0.014,-0.007,0.033,0.022,0.116,0.06,0.019,-0.044,0.008,-0.022,-0.005,-0.107,-0.005,0.122,-0.032,-0.002,0.013,-0.012
SLC27A2 (UniProt O14975),0,0.005,-0.079,-0.015,0.144,-0.006,0.056,0.333 (active),0.015,-0.034,0.089,-0.033,0.032,0.257,-0.034,0.046,0.156,-0.052,0.112,0.034
SMARCE1 (UniProt Q969G3),-0.036,-0.204,-0.033,0.018,-0.032,0.579 (active),-0.016,0.023,0.166,-0.199,0.035,0.058,0.052,0.013,-0.21,-0.07,0.066,0.206,0.038,-0.062
TJP2 isoform 7 (UniProt Q9UDY2),-0.074,-0.151,-0.067,0.047,-0.06,-0.211,0.051,0.054,0.066,-0.097,0.019,0.093,0.068,-0.017,-0.151,-0.091,0.042,0.012,0.008,0.067
STIM1 (UniProt Q13586),0.003,0,-0.075,-0.029,-0.001,-0.048,0.011,-0.047,0.052,0.032,0.048,-0.123,0.041,0.02,-0.029,-0.218,0,0.037,-0.011,0.036
TLK2 isoform 2 (UniProt Q86UE8),0.048,-0.012,-0.027,0.014,-0.031,0,-0.051,-0.003,-0.006,0,-0.019,0.038,0.032,0.087,0.115,-0.036,0.007,0.06,0.041,-0.071
SLC38A2 (UniProt Q96QD8),-0.007,0.027,0,-0.043,0.004,-0.034,-0.044,-0.188,0.045,-0.024,-0.041,-0.205,0.048,0.011,-0.019,-0.122,-0.099,0.097,-0.055,
STK25 (UniProt O00506),-0.045,0.088,0.028,-0.007,-0.078,-0.041,0.011,-0.012,0.039,0.051,-0.06,-0.006,-0.039,0.006,-0.055,0.076,-0.061,0.038,-0.047,0.053
STRN (UniProt O43815),0.022,0.026,-0.097,0.013,-0.007,-0.076,-0.007,-0.026,0.017,-0.017,-0.002,-0.002,0.052,-0.018,-0.083,-0.003,0.02,0.017,0.015,0.006
TMBIM6 isoform 2 (UniProt P55061),0.08,-0.029,-0.027,0.062,-0.004,-0.007,-0.065,-0.006,-0.005,0.039,-0.007,-0.233,-0.099,-0.51 (active),-0.27,-0.535 (active),-0.087,-0.165,-0.196,
TLK1 (UniProt Q9UKI8),0.022,-0.011,-0.022,0.036,-0.064,-0.013,-0.029,-0.002,0.022,-0.033,-0.011,-0.021,0.019,-0.009,-0.023,-0.029,0.006,0.064,-0.018,-0.04
TBC1D10B (UniProt Q4KMP7),-0.025,-0.036,-0.036,0.001,-0.015,-0.008,0.094,0.009,0.048,-0.023,-0.001,0.062,0.011,0.032,-0.088,-0.088,0.008,-0.042,0.041,-0.002
TAOK3 (UniProt Q9H2K8),-0.002,-0.089,-0.062,0.042,-0.031,-0.109,-0.013,0.019,0.052,-0.044,0.047,0.014,0.002,-0.003,-0.038,-0.049,0.001,-0.011,0.061,-0.001
STX7 (UniProt O15400),0.063,0.026,-0.001,-0.036,0.013,-0.033,0.028,-0.014,-0.039,-0.02,0.065,-0.071,0.027,-0.023,-0.048,0.013,-0.01,0.045,-0.002,-0.118
TGFBI (UniProt Q15582),0.017,0.171,0.054,-0.005,-0.014,-0.037,-0.06,-0.113,0.006,0.098,0.063,-0.054,-0.892 (active),0.084,-0.012,-0.003,-0.029,0.15,0.018,-0.083
TJP1 (UniProt Q07157),-0.049,-0.064,-0.114,0.045,-0.099,-0.16,0.018,0.003,0.029,-0.056,0.02,0.035,0.03,0.001,-0.059,0.005,0.038,0.055,-0.006,0.017
